Test results taken from PubChem BioAssay AID1259418 (Broad Institute, 2018).
In all, about 3,400 compounds went through this assay and about 840 (25%) were called active. Inconclusive results (about 11%) are left out. Only a sample is shown. Results with a measured potency or affinity are listed apart. Values without a mark were called inactive.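 Rule for the calls: active = fitted half-maximal concentration of signal decrease at or below twice the sample's top tested concentration; inconclusive = flat curve between -70 and -30 percent, or poor fit; inactive = flat within 30 percent, signal rise, or potency above limit.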

Experiment: T. gondii growth inhibition with IFN-gamma, dose response, cell-based, ME49Luc, HeLa, luciferase, 72 h (AID 1259418)
Details: T. gondii ME49Luc in IFN-y HeLa, hits give low values, -100% = high-dose IFN-γ control wells; at 19.5 µM unless noted

Which max activity does the source give for `COCC(=O)N1CCC2(CC1)Nc1ccc(C)c(C)c1-n1cccc12` here?
Its max activity is 4.86% [at 10 µM].

For `CCc1nc(OCC(=O)Nc2ccc(Cl)c(C(F)(F)F)c2)c2ccccc2n1`, which max activity is on record?
Its max activity is 33.2% [at 2.6 µM].

Which max activity does the source give for `CN(C)CCN1CCOCC2(CCCN(C(=O)c3ccc4cc[nH]c4c3)C2)C1` (centres undefined) here?
The max activity was 32.3%.

For `Cc1cc(N2CCOCC2)nc2ccc(NC(=O)c3cc4ccccc4[nH]3)cc12`, which max activity is on record?
The max activity was 9.53% [at 0.16 µM].

For `COc1ccc(NC(=O)N2CCN(Cc3nc(-c4ccccc4C)oc3C)CC2)cc1`, which max activity is on record?
The max activity was 6.09% [at 0.16 µM].

For `O=C(NC1CCC12CCN(Cc1ccoc1)CC2)c1cnccn1` (centres undefined), which max activity is on record?
The max activity was 54.2%.

Which max activity does the source give for `Cc1cc(C)c2c(=O)n(Cc3nc(-c4ccccc4)oc3C)c(=O)n(-c3ccccc3)c2n1` here?
Its max activity is 11.1% [at 0.35 µM].

With `Cc1cc(C)c2c(=O)n(Cc3nc(-c4ccc(Cl)cc4)oc3C)c(=O)n(-c3ccccc3)c2n1` as the compound, how does the max activity read?
Its max activity is -16.5%.

Which max activity does the source give for `O=C(NC1CCCC1)[C@H]1[C@H](CO)[C@H]2Cn3c(ccc(C4=CCCCC4)c3=O)[C@@H]1N2CC1CC1` here?
The max activity was 28.5% [at 10 µM].

For `COc1ccccc1-c1nc(CSc2nc3c(c(=O)[nH]2)CN(Cc2ccccc2)CC3)c(C)o1`, which max activity is on record?
The max activity was 31.5%.

With `COCC1CN(C(=O)Cc2ccsc2)Cc2nccn2C1` (centres undefined) as the compound, how does the max activity read?
The max activity was 35.1%.

Which max activity does the source give for `CCCCc1ccc(Nc2ncnc3c2cnn3-c2cccc(C)c2)cc1` here?
Its max activity is 13.1% [at 5 µM].

Which max activity does the source give for `Cc1ccc(-n2ncc3c(NC(C)(C)C)ncnc32)c(C)c1` here?
Its max activity is 53.9%.

For `Cc1ccc(Nc2ncnc3c2cnn3-c2ccc(C)cc2C)cc1`, which max activity is on record?
Its max activity is 16.5% [at 1.35 µM].

Which max activity does the source give for `COCCCNc1ncnc2c1cnn2-c1ccc(C)cc1C` here?
The max activity was 11.9% [at 0.16 µM].

Which max activity does the source give for `CCOc1ccc(-c2nc3c(s2)CN(C(=O)Nc2ccccc2CC)CC3)cc1` here?
The max activity was 124%.

Which max activity does the source give for `Cc1oc(-c2cccc(Cl)c2)nc1CN1CCc2c(sc3c2CCCC3)C1c1ccccc1` (centres undefined) here?
Its max activity is 20.4%.

For `COc1ccc(N2CC(NC(=O)C(=O)c3c(C)[nH]c4ccccc34)CC2=O)cc1` (centres undefined), which max activity is on record?
The max activity was 15.6% [at 2.6 µM].

With `COc1ccc(CC(=O)N2CCC[C@@H]2C(=O)NCCc2csc(-c3ccccc3)n2)cc1Cl` as the compound, how does the max activity read?
Its max activity is 18.7% [at 5 µM].

Which max activity does the source give for `Cc1nc(-c2ccc(F)cc2)sc1-c1ccc(SCc2cccc(F)c2)nn1` here?
The max activity was 25.1%.

Which max activity does the source give for `CC(C)c1ccc(S(=O)(=O)N2CCC3(CC2)NCCN=C3NCc2ccccc2)cc1` here?
The max activity was -31.9%.

With `CC(C)c1ccc(S(=O)(=O)N2CCC3(CC2)NCCN=C3NCc2cccc(F)c2)cc1` as the compound, how does the max activity read?
The max activity was -18.4%.

For `COc1ccc(C2=NC3(CCN(CC(=O)Nc4ccccc4F)CC3)NC2=O)cc1`, which max activity is on record?
Its max activity is -25.6% [at 0.35 µM].

With `Cn1nnc2c(NCCc3c[nH]c4ccccc34)ncnc21` as the compound, how does the max activity read?
Its max activity is 6.96% [at 0.35 µM].

With `CCc1c(C)sc2c1CCN(Cc1nc(-c3ccc(OC)cc3)oc1C)C2c1ccccc1` (centres undefined) as the compound, how does the max activity read?
The max activity was 15.1% [at 5 µM].

For `N#Cc1cccc(-c2ccc(C3[C@@H]4CN(C(=O)Nc5ccc(C(F)(F)F)cc5)C[C@H]3N4)cc2)c1` (some centres undefined), which max activity is on record?
Its max activity is 16.9% [at 10 µM].

Which max activity does the source give for `Clc1cccc(CSc2nc(NC3CCCCC3)c3ccccc3n2)c1` here?
The max activity was 11% [at 10 µM].

With `CCc1onc(C)c1C1CCCN1Cc1cn(C)c2ccc(OC)cc12` (centres undefined) as the compound, how does the max activity read?
Its max activity is 9.05% [at 0.68 µM].

Which max activity does the source give for `Fc1ccc(CNc2nc(-c3ccc(Cl)cc3)nc3ccccc23)cc1` here?
Its max activity is 7.26%.

With `CCc1ccc(CNc2nc(-c3ccc(Cl)cc3)nc3ccccc23)cc1` as the compound, how does the max activity read?
The max activity was 24.5%.

For `COc1ccc(-c2nc(NCCc3ccc(Cl)cc3)c3ccccc3n2)cc1`, which max activity is on record?
The max activity was 25.9% [at 0.16 µM].

For `COc1ccc(-c2nc(NCCc3ccc(C)cc3)c3ccccc3n2)cc1`, which max activity is on record?
The max activity was 14.1% [at 0.16 µM].

For `COc1ccc(-c2nc(NCc3ccc4c(c3)OCO4)c3ccccc3n2)cc1`, which max activity is on record?
Its max activity is -12% [at 1.35 µM].

Which max activity does the source give for `COc1ccc(-c2nc(NCc3ccc(Cl)cc3)c3ccccc3n2)cc1` here?
Its max activity is -9.43% [at 0.35 µM].

For `CCC(C(=O)N1CSC[C@@H]1C(=O)NCCc1csc(-c2ccccc2)n1)c1ccccc1` (some centres undefined), which max activity is on record?
The max activity was 16.6% [at 5 µM].

With `COc1cccc(-c2nc3c(s2)CN(C(=O)Nc2ccccc2C)CC3)c1` as the compound, how does the max activity read?
Its max activity is 59.1%.

Which max activity does the source give for `CCCCOCCOCCOCc1cc2c(cc1CCC)OCO2` here?
Its max activity is 17.6%.

For `COc1ccc(-c2nc(Nc3cccc(C)c3)c3ccccc3n2)cc1`, which max activity is on record?
The max activity was -18.2% [at 0.16 µM].

With `CCc1nc(OCC(=O)NCc2ccc(OC)cc2)c2ccccc2n1` as the compound, how does the max activity read?
The max activity was 25.3%.

With `O=C(Cc1cccnc1)N1CC(=O)N2[C@H](CO)[C@H](c3ccc(/C=C/c4ccccc4)cc3)[C@@H]2C1` as the compound, how does the max activity read?
The max activity was 20.1% [at 10 µM].

For `C/C=C/c1ccc([C@H]2[C@H](CO)N3C(=O)CN(C(=O)NC4CCCCC4)C[C@@H]23)cc1`, which max activity is on record?
Its max activity is 19.7%.

With `O=C(Cc1cccnc1)N1CC(=O)N2[C@H](CO)[C@@H](c3ccc(/C=C/c4ccccc4)cc3)[C@H]2C1` as the compound, how does the max activity read?
The max activity was 9.82% [at 10 µM].

For `CC(C)C#Cc1ccc([C@@H]2[C@@H](CO)N3C(=O)CN(C(=O)NC4CCCC4)C[C@H]23)cc1`, which max activity is on record?
Its max activity is 19% [at 10 µM].

Which max activity does the source give for `CCc1ccc2c(c1)cc(S(=O)(=O)c1ccccc1)c(=O)n2CC(=O)NCCC1=CCCCC1` here?
Its max activity is -4.67% [at 2.6 µM].

For `Cc1nc(OCC(=O)NCc2ccc(F)cc2)c2ccccc2n1`, which max activity is on record?
The max activity was 25% [at 10 µM].

With `CCc1nc(OCC(=O)Nc2ccc(OC)cc2)c2ccccc2n1` as the compound, how does the max activity read?
The max activity was -14.2%.

For `CC(=O)N1CCN(C(C)C)C(c2nnc3ccc(C(=O)N4CCCC4)cn23)C1` (centres undefined), which max activity is on record?
Its max activity is 43.3%.

For `COCC(=O)N1CC(=O)N2[C@H](CO)[C@@H](c3ccc(-c4ccncc4)cc3)[C@H]2C1`, which max activity is on record?
The max activity was 45.2%.

Which max activity does the source give for `COCC(=O)N1CC(=O)N2[C@H](CO)[C@@H](c3ccc(-c4ccccc4F)cc3)[C@H]2C1` here?
Its max activity is 43.4%.

Which max activity does the source give for `COc1ccc(-c2ccc([C@@H]3[C@@H](CO)N4C(=O)CN(Cc5ccccc5)C[C@@H]34)cc2)cc1` here?
Its max activity is 9.38% [at 5 µM].

With `COc1ccc(-c2ccc([C@@H]3[C@@H](CO)N4C(=O)CN(Cc5ccccc5)C[C@H]34)cc2)cc1` as the compound, how does the max activity read?
Its max activity is 18% [at 10 µM].

For `Cc1ccc(CNC(=O)Cn2c(=O)c(S(=O)(=O)c3ccccc3)cc3ccccc32)cc1`, which max activity is on record?
The max activity was 11% [at 0.16 µM].

For `Cc1ccc2[nH]c(C(=O)N3CCN(c4ccccn4)CC3)c(NC(=O)c3ccc(Cl)cc3)c2c1`, which max activity is on record?
The max activity was 30.8% [at 10 µM].

Which max activity does the source give for `COCC(=O)Nc1ccc(-c2nc(-c3ccc(C)cc3C)co2)cc1` here?
The max activity was 13.9% [at 0.16 µM].

With `O=C(c1ccccc1F)N1CCC2(CC1)Nc1cc(F)ccc1-n1cccc12` as the compound, how does the max activity read?
Its max activity is -7.85% [at 2.6 µM].

Which max activity does the source give for `CCCCC(=O)Nc1ccc(-c2nc(-c3ccccc3)co2)cc1` here?
Its max activity is 9.5% [at 10 µM].

For `COCCCN1CCc2nc(SCc3nc(-c4ccc(OC)cc4)oc3C)[nH]c(=O)c2C1`, which max activity is on record?
The max activity was 25.5% [at 0.16 µM].

With `Cc1nc(CCNC(=O)C2CCN(S(=O)(=O)c3ccc(F)c(Cl)c3)CC2)cs1` as the compound, how does the max activity read?
The max activity was 8.69% [at 5 µM].

For `Cc1ccc(-c2coc(-c3ccc(NC(=O)Nc4cccc(Cl)c4)cc3)n2)cc1`, which max activity is on record?
The max activity was 13.6% [at 2.6 µM].

For `COc1ccc(-c2cc(C(=O)Nc3ccc4c(c3)CCC(=O)N4)c3ccccc3n2)cc1`, which max activity is on record?
The max activity was 13.4% [at 5 µM].

With `Cc1oc(-c2ccccc2)nc1Cn1nnc(-c2nc(-c3cccc(Cl)c3)no2)c1C` as the compound, how does the max activity read?
The max activity was -9.25% [at 5 µM].

With `COc1ccc2[nH]cc(CCNC(=O)c3sc4ncnc(N(C)C5CCCCC5)c4c3C)c2c1` as the compound, how does the max activity read?
Its max activity is 9.31% [at 5 µM].

With `Cc1ccc(-c2coc(-c3ccc(NC(=O)Nc4ccc(F)cc4F)cc3)n2)c(C)c1` as the compound, how does the max activity read?
Its max activity is 9.31% [at 0.68 µM].

For `COc1ccc(Cl)cc1NC(=O)Nc1ccc(-c2nc(-c3ccccc3)co2)cc1`, which max activity is on record?
Its max activity is -16.1% [at 0.68 µM].

Which max activity does the source give for `COc1ccc(CNC(=O)CC2N=C3c4ccccc4N=C(SCc4ccccc4Cl)N3C2=O)cc1` (centres undefined) here?
The max activity was 18.1% [at 0.68 µM].

With `COc1ccc(CNC(=O)CC2N=C3c4ccccc4N=C(SCc4cc(=O)n5cc(Cl)ccc5n4)N3C2=O)cc1` (centres undefined) as the compound, how does the max activity read?
The max activity was -22.2%.

Which max activity does the source give for `COc1ccccc1CNC(=O)CC1N=C2c3ccccc3N=C(SCc3ccc(Cl)cc3)N2C1=O` (centres undefined) here?
Its max activity is 28% [at 5 µM].

Which max activity does the source give for `O=C(CCC1N=C2c3ccccc3N=C(SCc3ccccc3F)N2C1=O)NCc1ccco1` (centres undefined) here?
The max activity was 61.5% [at 10 µM].

For `COc1ccccc1CNC(=O)CCC1N=C2c3ccccc3N=C(SCc3ccccc3F)N2C1=O` (centres undefined), which max activity is on record?
Its max activity is 8.88%.

Which max activity does the source give for `COc1ccccc1CNC(=O)CCC1N=C2c3ccccc3N=C(SCc3ccccc3Cl)N2C1=O` (centres undefined) here?
The max activity was -11% [at 0.35 µM].

For `COc1ccccc1CNC(=O)CC1N=C2c3ccccc3N=C(SCc3cc(=O)n4ccccc4n3)N2C1=O` (centres undefined), which max activity is on record?
The max activity was 17.5% [at 0.16 µM].

For `O=C(CCC1N=C2c3ccccc3N=C(SCc3ccccc3Cl)N2C1=O)NCc1cccs1` (centres undefined), which max activity is on record?
Its max activity is 20.4% [at 5 µM].

For `COc1ccc(CNC(=O)CCC2N=C3c4ccccc4N=C(SCc4ccccc4Cl)N3C2=O)cc1` (centres undefined), which max activity is on record?
The max activity was -10.1% [at 0.16 µM].

With `Cc1nc(OCC(=O)Nc2cc(Cl)ccc2C)c2ccccc2n1` as the compound, how does the max activity read?
Its max activity is 25.9% [at 0.16 µM].
